Screening results deposited in PubChem BioAssay by National Center for Advancing Translational Sciences (NCATS).
An excerpt weighted towards active compounds, which were near 8.5% of everything screened.
ALDH1A1 block = blocks purified human ALDH1A1 activity. Purified ALDH1A1, NADH fluorescence, propionaldehyde substrate. Potency, µM (doses to about 75.3 µM), hits mostly inhibitors. 7.3% of 220,000 active. AID 1030; active means well fitted inhibition curve with a large enough effect, not every such curve was filed as active; inconclusive means small, poorly fitted or top-dose-only effect, or another doubt; inactive means no such curve, though single readings can be large or run the other way
NPSR antagonist = blocks cAMP signaling of the human neuropeptide S receptor; CHO-NPSR cells, cAMP TR-FRET, antagonist mode; Potency, µM (highest dose often 38.3 µM), usual class: inhibitors; 1% of 220,000 active; AID 1461; further: nearly all actives have a fitted effect of over 50% in size
Coupling enz = inhibits coupling enzyme system, counter-screen for aldolase hits | AID 2472 | activity change, negative = inhibition, % at 58.2 µM, hits read low | 0.67% of 290,000 active | coupling enzyme system counterscreen, AmpLite Red fluorescence; in the data active means activity change below about -30%
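Final compound at 57.5 uM, incubated 10 min at RT with coupling enzyme reagent (glyceraldehyde-3-phosphate), then 20 min with substrate and AmpLite Red detection. Fluorescence read at 525/598 nm; tests interference with the coupling assay, not aldolase inhibition.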
Sfp PPTase inh = blocks B. subtilis Sfp PPTase activity. Biochemical Sfp PPTase activity, qHTS. Potency, µM, most hits filed as inhibitors. 3.5% of 310,000 active. AID 1490;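 further: the enzyme is Sfp with the accession as filed and its product quenches rhodamine fluorescence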
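Sfp 15 nM + cpd, 15 min RT; start w/ rhodamine-CoA 5 uM, BHQ-2-YbbR 12.5 uM (final); 50 mM Hepes pH 7.6, 10 mM MgCl2, 0.01% NP-40, 0.01% BSA; read 525/598 nm at 0 and 30 min.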
RGS12 GoLoco inh-1 = RGS12 GoLoco-Gai1 interaction inhibition. P63096. Gai1:RGS12 GoLoco peptide FP, rhodamine, 10 min. Potency, µM (top dose mostly 61.6 µM), actives largely listed as inhibitors. 0.44% of 230,000 active; active means well fitted inhibition curve with a large enough effect, not every such curve was filed as active; inactive means no such curve, though single readings can be large or run the other way; further: nearly all actives have a fitted effect of over 30% in size
KDM4E inh = JMJD2E (human) inhibition. Potency, µM (highest dose often 57.1 µM), hits mostly inhibitors. JMJD2E catalytic domain, FDH-coupled NADH fluorescence (FDH is formaldehyde dehydrogenase). 1.6% of 230,000 active. B2RXH2; active means well fitted inhibition curve with a large enough effect, not every such curve was filed as active; inconclusive means small, poorly fitted or top-dose-only effect, or another doubt; inactive means no such curve, though single readings can be large or run the other way; further: nearly all actives have a fitted effect of over 50% in size
Target sequence (B2RXH2 1-337 limits assumed): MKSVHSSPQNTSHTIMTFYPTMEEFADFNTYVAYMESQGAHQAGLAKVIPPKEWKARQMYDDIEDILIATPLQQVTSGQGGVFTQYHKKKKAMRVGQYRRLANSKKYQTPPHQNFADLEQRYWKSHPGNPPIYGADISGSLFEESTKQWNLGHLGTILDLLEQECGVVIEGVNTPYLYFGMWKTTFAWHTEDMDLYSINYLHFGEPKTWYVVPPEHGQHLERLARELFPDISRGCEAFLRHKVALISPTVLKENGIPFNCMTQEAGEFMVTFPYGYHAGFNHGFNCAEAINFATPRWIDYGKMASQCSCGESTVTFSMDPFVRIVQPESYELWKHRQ
RGS12 GoLoco inh-2 = RGS12 (human) GoLoco motif inhibition, red FP | Gai1/rhodamine-RGS12 GoLoco peptide fluorescence polarization | AID 2390 | Potency, µM (titrated, usually from 57.1 µM), most hits filed as inhibitors | shares compounds with RGS12 GoLoco inh-1 | 50% of 110 active
A number is an active result; . = inactive; ? = inconclusive; / = no result given; ! = not active in a repeat; [ ] = another dose, or the depositor's remark. Unless noted, the call rests on the fitted dose curve; in most records, active means well fitted curve in the direction sought with a large enough effect; inconclusive means small, poorly fitted or top-dose-only effect, or another doubt; inactive means no such curve, though single readings can be large; an effect the other way counts as inactive or inconclusive.

SMILES	ALDH1A1 block	NPSR antagonist	Coupling enz	Sfp PPTase inh	RGS12 GoLoco inh-1	KDM4E inh	RGS12 GoLoco inh-2
COC(=O)c1cc(C)sc1NC(=O)CN1CCN(C(=O)C2CCCO2)CC1 (configuration not stated)	/	/	/	.	/	/	/
O=C(CSc1nc2ccccc2c(=O)n1-c1ccccc1Cl)Nc1cccc(S(=O)(=O)N2CCOCC2)c1	.	.	.	.	.	.	/
CCCCNc1ccc2c3c(cccc13)C(=O)N(CCCC)C2=O	/	?	.	28µM	14µM	.	14µM
O=C(NCc1ccccc1)C1CCC(=O)N(CCCN2CCCC2=O)C1 (configuration not stated)	/	/	.	.	/	/	/
CNc1oc(C)nc1S(=O)(=O)c1ccc(C)cc1	?	.	.	45µM	.	?	/
Cc1n(CC(O)COC2CCCCC2)c2ccccc2[n+]1C (configuration not stated)	.	.	.	.	7.1µM	.	16µM
O=c1c2c(-c3cccs3)csc2[nH]c(=S)n1-c1ccccc1	22µM	?	.	.	.	.	/
COc1cc(N)ccc1C(=O)O	.	.	.	.	.	.	/
O=C(c1ccc(F)cc1F)N1CCCC(c2nc(-c3cccs3)no2)C1 (configuration not stated)	/	/	.	.	/	/	/
CCCCOc1ccc(/C=N/Nc2cc(N3CCOCC3)nc(C)n2)cc1	/	/	.	.	/	/	/
O=C1c2cccc3c(O)ccc(c23)C(=O)N1Cc1ccccc1	.	.	.	?	11µM	.	11µM
Cc1noc(C)c1CSc1ccc2ccccc2n1	.	.	.	79µM	.	.	/
N#C/C(=C\c1ccc([N+](=O)[O-])cc1)c1ccccn1	.	.	.	.	.	.	/
COc1cc(OC)c(C2CC(=O)N3CN(c4ccc(C)cc4)CSC3=C2C#N)cc1OC (configuration not stated)	7.9µM	.	-31	5µM	8.9µM	?	?
CC(=O)ONC(=Nc1ccccc1)c1nonc1N	/	.	.	.	.	.	/
Cc1cccc(SCC(=O)Nc2ccccc2[N+](=O)[O-])c1	?	.	.	.	.	.	/
Cc1cc(NC(=O)Cc2cc(F)cc(F)c2)no1	/	/	.	.	/	/	/
CCOCc1cnc(C)nc1NCC(=O)c1c(C)n(C)c2ccc(OC)cc12	32µM	.	.	.	5µM	.	25µM
CCCCNC(=O)Nc1cc(C(F)(F)F)c[nH]c1=O	?	.	-43	.	.	.	/
C[n+]1cc2c3c(ccc2c2ccc4cc5c(cc4c21)OCO5)OCO3	.	?	-43!	8.9µM!	14µM!	?	25µM
CCOc1cc2c3c(c1)C(C)=CC(C)(C)N3C(=O)C2=O	?	.	.	.	.	.	/
Cc1ccc(NC(=O)CSc2nnc(-c3ccc(S(=O)(=O)N4CCOCC4)cc3)n2C)cc1	.	.	.	.	.	.	.
CC(=O)Nc1ccc(NC(=O)CC2SC(=O)N(CC(=O)c3ccccc3)C2=O)cc1 (configuration not stated)	/	/	.	.	/	/	/
Cc1cc2c3c(c1)C(C)CC(C)(C)N3C(=O)C2=O (configuration not stated)	0.16µM	.	.	.	.	.	/
Cc1[nH]c(C(=O)O)c(C#N)c1C(=O)c1ccccc1	/	/	.	.	/	/	/
SMILES	ALDH1A1 block	NPSR antagonist	Coupling enz	Sfp PPTase inh	RGS12 GoLoco inh-1	KDM4E inh	RGS12 GoLoco inh-2
CCOc1ccc(N(CC(=O)N/N=C/c2ccc(OC(C)C)cc2)S(C)(=O)=O)cc1	.	.	.	.	10µM	.	.[0.0121 µM]
Cc1ccc(S(=O)(=O)N/N=C\c2cc([N+](=O)[O-])ccc2Cl)cc1	?	.	.	.	.	.	/
CC1(C)NC(=O)N(CCOCCOc2ccccc2-c2ccccc2)C1=O	?	.	.	.	.	.	/
Cn1nnnc1SCC(=O)N1CCN(c2ccc(Cl)cc2)CC1	.	.	.	.	.	.	14µM
CCc1n(CC(O)COCc2ccccc2)c2ccccc2[n+]1C (configuration not stated)	.	.	.	.	3.2µM	.	16µM
COc1ccc(CNC(=O)C(OC(=O)c2ccco2)c2ccccc2)cc1 (configuration not stated)	/	/	.	.	/	/	/
O=C1c2cccc3c([N+](=O)[O-])ccc(c23)C(=O)N1c1ccccn1	.	?	/	.	28µM	.	.
Cc1nn(C)c(C)c1N1C(=O)c2cccc3c(N)ccc(c23)C1=O	.	.	.	.	22µM	.	13µM
COc1cccc(CN2CCN(Cc3ccc(OC)c(OC)c3)CC2CCO)c1 (configuration not stated)	?	.	.	.	.	.	/
COC(=O)c1ccc(NC(=O)CSc2ccccn2)cc1	?	.	.	.	13µM	.	?
O=C(CN1CCc2cc3c(cc2C1)OCCCO3)Nc1cccc(Br)c1	/	/	/	.	/	/	/
COc1ccccc1NC(=O)/C(=C\c1cccnc1)NC(=O)c1ccc(C)cc1	/	/	.	.	/	/	/
CCOC(Cn1ccc(=O)[nH]c1=O)OCC	/	.	.	.	.	.	/
Cc1cc2nc3c(=O)n(C4CCCCC4)c(=O)[nH]c3nc2cc1N	.	.	.	.	.	.	?
CSc1nc2[nH]ncc2c(=O)[nH]1	.	.	.	.	.	.	/
